Bioassay records (PubChem BioAssay)
HTT promoter inh: Primary qHTS for Identification of Small Molecule Inhibitors of Huntingtin Promoter Activity; HEK293 HTT promoter firefly luciferase reporter, 24 h; 0.93% of 48,000 active; Potency, µM (highest dose often 57.5 µM), hits mostly inhibitors; further: nearly all actives have a fitted effect of over 50% in size
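Quantitative HTS used concentration series of up to 57.5 uM final on HEK293 luciferase reporter cells, 24 h at 37 degrees C. Readout was Dual-Glo firefly luminescence.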
GALC G270D up: A Novel Cell-Based Assay to Identify Small Molecules for B -Galactocerebrosidase; P54803; 145M-Twi-hGALC-G270D cells, HMU-beta-Gal fluorescence, 48 h; Potency, µM (top dose mostly 57.5 µM), actives largely listed as activators; 0.1% of 45,000 active; further: nearly all actives have a fitted effect of over 65% in size
Target sequence (P54803 whole entry G286D): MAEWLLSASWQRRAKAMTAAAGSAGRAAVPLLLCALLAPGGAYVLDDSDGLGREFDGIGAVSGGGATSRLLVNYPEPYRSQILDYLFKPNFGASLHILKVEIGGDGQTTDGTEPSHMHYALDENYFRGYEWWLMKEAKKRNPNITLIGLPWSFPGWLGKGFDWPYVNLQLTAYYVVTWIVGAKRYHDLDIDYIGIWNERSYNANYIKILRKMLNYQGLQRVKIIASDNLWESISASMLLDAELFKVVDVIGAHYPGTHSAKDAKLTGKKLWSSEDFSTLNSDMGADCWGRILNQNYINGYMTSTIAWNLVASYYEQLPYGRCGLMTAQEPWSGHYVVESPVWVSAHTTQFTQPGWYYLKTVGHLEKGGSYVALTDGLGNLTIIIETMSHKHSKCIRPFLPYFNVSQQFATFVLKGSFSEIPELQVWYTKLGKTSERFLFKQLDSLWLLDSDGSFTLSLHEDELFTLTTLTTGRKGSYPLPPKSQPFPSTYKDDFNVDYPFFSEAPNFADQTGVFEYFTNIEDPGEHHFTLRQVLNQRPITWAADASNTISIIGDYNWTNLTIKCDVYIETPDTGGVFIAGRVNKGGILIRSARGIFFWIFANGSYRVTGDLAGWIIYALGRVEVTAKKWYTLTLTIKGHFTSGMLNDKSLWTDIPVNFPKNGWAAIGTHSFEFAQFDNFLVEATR
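qHTS, 1536-well; 145M-Twi-hGALC-G270D cells (WT line also made) in DMEM/F12 + 10% FBS; compound incubation on live cells; HMU-β-gal 0.1 mM final, pH 5.2, NaTC; carbonate stop; fluorescence increase = enhanced residual activity.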
HTT-AS act: Primary qHTS for Identification of Small Molecule Activators of Huntingtin-Antisense Promoter Activity. HEK293 HTT-AS promoter firefly luciferase reporter, 24 h; response scale: percent change from vehicle, -100% = no light. Potency, µM (series often up to 57.5 µM), actives largely listed as activators. 0.24% of 48,000 active. AID 1508624, 2021; further: nearly all actives have a fitted effect of over 55% in size
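Luminescence was read after Dual-Glo reagent and a 10 min room-temperature incubation. Values were normalized to vehicle (0% activity) and zero RLU (-100% activity). Reporter HEK293 cells had been exposed to compounds (up to 57.5 uM final) for 24 h.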
A number is an active result; [ ] = dose if it differs, or a comment. Rows were chosen to be rich in hits. Some 1.3% of all compounds tested hit in one or more screens of this group. The call rests on the fitted dose curve; in most records, active means well fitted curve in the direction sought with a large enough effect; inconclusive means small, poorly fitted or top-dose-only effect, or another doubt; inactive means no such curve, though single readings can be large; an effect the other way counts as inactive or inconclusive.

For O=c1cc(-c2cccc3c2Sc2ccccc2S3)oc(N2CCOCC2)c1 the results were HTT promoter inh inconclusive and HTT-AS act inactive.
Screening COc1ccc(C2=N[C@H](c3ccc(Cl)cc3)[C@H](c3ccc(Cl)cc3)N2C(=O)N2CCNC(=O)C2)c(OC(C)C)c1 returned HTT promoter inh inactive and HTT-AS act inactive.
Screening CC(C)Oc1ccc(CNC(=O)c2ccc3nc(SCc4ccc(F)cc4)n(C)c3c2)cc1 returned HTT promoter inh inconclusive, GALC G270D up inactive and HTT-AS act inactive.
Screening Cc1ccc(C)c(NC(=O)CSc2nnc3[nH]c(=O)cc(-c4ccccc4)n23)c1 returned HTT promoter inh inactive, GALC G270D up inactive and HTT-AS act inconclusive.
For COc1cc(=C2C=c3ccccc3=N2)[nH]c1=Cc1[nH]c(C)cc1C the results were HTT promoter inh inconclusive and HTT-AS act inactive.
For FC(F)(F)c1ccc(C=Cc2nc(COc3ccc(CCCCn4ccnn4)cc3)co2)cc1 the results were HTT promoter inh inconclusive and HTT-AS act inactive.
For Cc1cccc(-c2nc(CSCC(=O)N3CCN(c4ccccc4)CC3)c(C)o2)c1 the results were HTT promoter inh inconclusive, GALC G270D up inactive and HTT-AS act inactive.
For Cc1nc(Nc2n[nH]c3c2CN(C(=O)N[C@H](CN(C)C)c2ccccc2)C3(C)C)c2sccc2n1 the results were HTT promoter inh inactive and HTT-AS act inconclusive.
Screening C/C=C1\NC(=O)[C@H]2CSSCC/C=C/[C@H](CC(=O)N[C@H](C(C)C)C(=O)N2)OC(=O)C(C(C)C)NC1=O (stereo not given in full) returned HTT promoter inh inactive.
`CCOC(=O)c1c(N)n(-c2ccccc2CC)c2nc3ccccc3nc12` gave HTT promoter inh inactive, GALC G270D up inconclusive and HTT-AS act inactive.
For CCOC(=O)Cc1ccc(NC(=O)n2ncc3cc(Cl)ccc32)cc1 the results were HTT promoter inh 0.251µM, GALC G270D up inactive and HTT-AS act inactive.
Screening Cc1cccc(NC(=O)c2cc3c(=O)n4cccc(C)c4nc3s2)c1C returned HTT promoter inh inactive, GALC G270D up inactive and HTT-AS act inactive.
Screening CC1CCN(c2oc(/C=C/c3ccc(F)cc3)nc2C#N)CC1 returned HTT promoter inh inactive, GALC G270D up 25.1µM and HTT-AS act inactive.
Screening CCOc1ccccc1CNC(=O)c1ccc2c(c1)sc1nc(-c3ccccc3)cn12 returned HTT promoter inh inactive, GALC G270D up inactive and HTT-AS act inconclusive.
For CCCCC(=O)Oc1ccc2oc(-c3ccc(OC)cc3)cc(=O)c2c1 the results were HTT promoter inh inactive, GALC G270D up inactive and HTT-AS act 2µM.
`CCn1c(C(=O)N(C2CC2)C2CC2)cc2c3c(ncn3C)c(Nc3cc(C)n(C)n3)nc21` gave HTT promoter inh inactive and HTT-AS act inactive.
For CCOc1ccccc1Nc1sc(C(=O)c2ccccc2)c(N)c1C(=O)Nc1ccc(F)cc1 the results were HTT promoter inh inconclusive, GALC G270D up inactive and HTT-AS act inactive.
`O=c1c2cc3c(nc2ncn1Cc1ccc(Cl)cc1)CCCC3` gave HTT promoter inh inactive, GALC G270D up inactive and HTT-AS act inactive.
For Cc1c2cnn(CC(=O)N3CCCCC3)c(=O)c2c(C)n1Cc1ccc(F)cc1 the results were HTT promoter inh inactive, GALC G270D up inactive and HTT-AS act inactive.
Screening C[N+]1(C)[C@@H]2C[C@@H](OC(=O)C(O)(c3cccs3)c3cccs3)C[C@H]1[C@@H]1O[C@@H]12 returned HTT promoter inh inactive and HTT-AS act inactive.
For CC(C)(C)c1cnc(CSc2cnc(NC(=O)C3CCNCC3)s2)o1 the results were HTT promoter inh inconclusive and HTT-AS act inactive.
COc1ccc(-c2nc(CSCC(=O)N3CCN(c4cc(Cl)ccc4C)CC3)c(C)o2)cc1 was read as HTT promoter inh 12.6µM, GALC G270D up inactive and HTT-AS act inactive.
`N#Cc1c(O)c2c(-c3ccc(-c4ccccc4O)cc3)csc2[nH]c1=O` gave HTT promoter inh inactive and HTT-AS act inactive.
`CC1=C(C(=O)Nc2cc3cn[nH]c3cc2F)C(c2ccc(Cl)cc2F)N=C(c2ccnc(Cl)c2)N1` (stereo not given) gave HTT promoter inh inactive and HTT-AS act inactive.
CC1CCN(S(=O)(=O)c2nnc(NC(=O)c3cccc(F)c3)s2)CC1 was read as HTT promoter inh inactive, GALC G270D up inactive and HTT-AS act inactive.
Screening Cc1ccc(C)c(NC(=O)n2ncc3cc(Cl)ccc32)c1 returned HTT promoter inh inactive, GALC G270D up inactive and HTT-AS act inconclusive.
Screening COc1ccc(-c2noc(N3CCC(C(=O)N4CCN(c5cccc(OC)c5)CC4)CC3)n2)cc1 returned HTT promoter inh 2.24µM, GALC G270D up inactive and HTT-AS act inactive.
Screening Cc1csc(-c2nnc(Nc3ccc(Oc4ncccc4-c4ccnc(N)n4)cc3)c3ccccc23)c1 returned HTT promoter inh inactive and HTT-AS act inactive.
COc1ccc(-c2noc(-c3cccnc3NCc3ccco3)n2)cc1 was read as HTT promoter inh inactive, GALC G270D up inactive and HTT-AS act 11µM.
For CC1CCN(c2nc3ccc(C(=O)NCCc4ccc(S(N)(=O)=O)cc4)cc3s2)CC1 the results were HTT promoter inh 0.4µM, GALC G270D up inactive and HTT-AS act inconclusive.
COc1ccc(OCC(=O)Nc2cc(-c3nc4ccccc4o3)ccc2Cl)cc1 was read as HTT promoter inh inactive, GALC G270D up inactive and HTT-AS act 10µM.
O=S(=O)(Nc1ccc(OC(F)(F)F)cc1)c1ccc(N2CCCCS2(=O)=O)cc1 was read as HTT promoter inh inconclusive, GALC G270D up inactive and HTT-AS act inactive.
`Cc1cccc(N2CCN(S(=O)(=O)c3ccc4c(c3)C(C(C)C)C(=O)N4)CC2)c1C` (stereo not given) gave HTT promoter inh 12.6µM, GALC G270D up inactive and HTT-AS act inactive.
For Cc1ccc(-c2c(C)n3c4c(=O)n(C)c(=O)n(C)c4nc3n2CCCO)cc1 the results were HTT promoter inh 10µM, GALC G270D up inactive and HTT-AS act inactive.
Screening CCc1ccc(C(=O)c2cn(CC(=O)Nc3cc(F)ccc3F)c3nc(C)ccc3c2=O)cc1 returned HTT promoter inh inactive, GALC G270D up 3.98µM and HTT-AS act inactive.
`Cc1ccc(NC(=O)c2cc(-c3cccs3)on2)cc1C` gave HTT promoter inh inactive, GALC G270D up inactive and HTT-AS act 8.9µM.
`Nc1nc(NCCNc2ncc(-n3ccnc3)c(-c3ccc(Cl)cc3Cl)n2)ccc1[N+](=O)[O-]` gave HTT promoter inh inconclusive and HTT-AS act inactive.
